# Measurements as given in PubChem BioAssay (EPA / NIEHS).
# “And” between values parts separate entries of the source, which are not always exact repeats. Identical values can stand only once. Where a structure was tested more than once in an assay, its records may differ in their call. The source made the active and inactive calls. Rule for the calls: active = hit-call score of the fitted dose curve at least 0.9, where 1 is the maximum; inactive = score below 0.9.
# Test: ATG_VDRE_CIS: Attagene CIS-FACTORIAL HepG2 Assay for human Vitamin D Receptor Element (VDRE) (AID 2282968)
# Conditions: HepG2 VDRE cis-reporter transcription, actives raise or lower the signal
# Experimental: ATG_CIS is a cell-based, multiplexed-readout assay that uses HepG2, a human liver cell line, with measurements taken at 24 hours after chemical dosing in a 24-well plate.ATG_VDRE_CIS is one of 52 assay component(s) measured or calculated from the ATG_CIS assay. It is designed to make measurements of mRNA induction, a form of inducible reporter, as detected with fluorescence intensity signals by Reverse transcription polymerase chain reaction (RT-PCR) and Capillary electrophoresis technology.Data from the assay component ATG_VDRE_CIS was analyzed into 1 assay endpoint. This assay endpoint, ATG_VDRE_CIS, was analyzed with bidirectional fitting relative to DMSO as the negative control and baseline of activity. Using a type of inducible reporter, measures of mRNA for gain or loss-of-signal activity can be used to understand the reporter gene at the transcription factor-level as they relate to the gene VDR. Furthermore, this assay endpoint can be referred to as a primary readout, because this assay has produced multiple assay endpoints where this one serves a reporter gene function. To generalize the intended target to other relatable targets, this assay endpoint is annotated to the nuclear receptor intended target family, where the subfamily is non-steroidal.
# Human liver HepG2 cells are transiently transfected with multiple reporter transcription units (MRTUs) in 6-well plates using FuGene 6 reagent (Roche; 3 ml FuGene/1 mg DNA). The MRTU constructs are regulated by a cis-regulating element (promoter). […] A major difference between the CIS and TRANS system is that in CIS activities of endogenous TFs are measured, whereas the TRANS assay evaluates changes in activities of exogenous, chimeric NR-Gal4 proteins. […] At the end of 24 hour incubation, total RNA was isolated using TriZol reagent (Invitrogen). The isolated RNA is then reverse-transcribed using oligo(dT) primer and Mo-MLV reverse transcriptase (Invitrogen) with DNAse I (Ambion) treatment for 30 min. The one-tenth of the produced cDNA was amplified by PCR using Taq DNA polymerase (Invitrogen) and two reporter sequence-specific primers. The PCR products were fluorescently labeled by primer extension with 6-arboxyfluorescein (6-FAM) 5'-labeled reporter sequence-specific primer (2 min at 95 C, 20 s at 68 C and 10 min at 72 C) and these products were digested with 5U of HpaI (New England Biolabs) for 2h at 37 C. The fragments were purified using Qiaquick PCR columns (Qiagen), analyzed on an ABI 3130xL genetic analyzer (Applied Biosystems) with peak positions identified by using a set of X-rhodamine (ROX)-labeled MapMarker1000 molecular weight standards (BioVentures). The raw capillary electrophoresis data was processed using Attagraph software (Attagene).
Structure (SMILES),outcome,AC50
CC(C#N)CCC#N (stereo not given),inactive,–
CCNc1nc(NC(C)(C)C)nc(SC)n1,–,31.8 µM (active)
Cn1sc(Cl)cc1=O,inactive,–
CCOC(=O)Nc1cccc(OC(=O)Nc2ccccc2)c1,inactive,–
CC(=O)C(Cl)C(=O)N(C)C (stereo not given),inactive,–
CC(C)CCCCCCOC(=O)c1ccccc1C(=O)OCCCCCCC(C)C,inactive,–
CCOP(=S)(OCC)SCCS(=O)(=O)CC,inactive,–
O=C(Cc1ccccc1)c1ccccc1,inactive,–
O=C1C2(Cl)C3(Cl)C4(Cl)C(Cl)(Cl)C5(Cl)C3(Cl)C1(Cl)C5(Cl)C24Cl (stereo not given),inactive,13.1 µM (active)
O=Cc1cccc(Oc2ccccc2)c1,inactive,–
CC1CN1P(=O)(N1CC1C)N1CC1C (stereo not given),inactive,–
CCSC(C)CC1CC(=O)C(C(CC)=NOC/C=C/Cl)=C(O)C1 (stereo not given),–,11.3 µM (active)
c1cc[c]([Hg][c]2ccccc2)cc1,–,27.3 µM (active)
CC(C)(c1ccc(OCC2CO2)cc1)c1ccc(OCC2CO2)cc1 (stereo not given),–,24.9 µM (active)
Nc1ccc(Cl)cc1C(=O)c1ccccc1,–,16.6 µM (active)
C=C(C)C#N,inactive,–
O=[N+]([O-])c1c(Cl)c(Cl)cc(Cl)c1Cl,inactive,–
Nc1ccc(N=Nc2ccc(-c3ccc(N=Nc4c(S(=O)(=O)O)cc5cc(S(=O)(=O)O)c(N=Nc6ccccc6)c(O)c5c4N)cc3)cc2)c(N)c1,inactive,–
O=S(=O)(c1ccc(Cl)cc1)c1ccc(Cl)cc1,–,27.2 µM (active)

Structure (SMILES),outcome,AC50
CC12CC1(C)C(=O)N(c1cc(Cl)cc(Cl)c1)C2=O (stereo not given),inactive,8.04 µM (active)
N#CCc1ccc(Cl)cc1,inactive,–
COc1ccc(C=O)cc1,inactive,–
CC(C)c1ccc(CO)cc1,–,36.2 µM (active)
O=C(O)C(F)(F)C(F)(F)C(F)(F)C(F)(F)C(F)(F)C(F)(F)C(F)(F)C(F)(F)C(F)(F)C(F)(F)F,–,25.7 µM (active) and 16.8 µM (active)
O=C(O)C(Cl)(Cl)Cl,inactive,–
C[C@]12CCC(=O)C[C@@H]1CC[C@@H]1[C@@H]2CC[C@]2(C)[C@@H](O)CC[C@@H]12,inactive,33 µM (active) and 17.9 µM (active) and 23.4 µM (active)
COc1cccc(C=O)c1,inactive,–
C[C@H]1O[C@@H](O[C@H]2[C@@H](O)C[C@H](O[C@H]3[C@@H](O)C[C@H](O[C@H]4CC[C@@]5(C)[C@H](CC[C@@H]6[C@@H]5CC[C@]5(C)[C@@H](C7=CC(=O)OC7)CC[C@]65O)C4)O[C@@H]3C)O[C@@H]2C)C[C@H](O)[C@@H]1O,inactive,–
O=C(OC1CCCCC1)c1ccccc1C(=O)OC1CCCCC1,–,2.82 µM (active)
CCN1CCC2(CC1)COc1cc3c(cc12)N(C(=O)c1ccc(-c2ccc(-c4nnc(C)o4)cc2C)cc1)CC3,inactive,–
CCOP(=O)(CN(CCO)CCO)OCC,inactive,–
COP(=O)(OC)OC,inactive,–
CCC(C)c1cccc(C(C)CC)c1O (stereo not given),inactive,–
COC(=O)c1sccc1S(=O)(=O)NC(=O)Nc1nc(C)nc(OC)n1,inactive,–
ClC1=C(Cl)[C@]2(Cl)[C@H]3[C@H]([C@H]4C=C[C@H]3C4)[C@@]1(Cl)C2(Cl)Cl,inactive,–
C=CC#N,inactive,–
CC(C)OC(=O)Nc1ccccc1,inactive,–
